Screening data: PubChem BioAssay, National Center for Advancing Translational Sciences (NCATS)
Only some compounds are listed: those with a hit (about 19% of all), similar ones and a draw of the others.
HT1080 IDH1KD tx: qHTS for induction of synthetic lethality in tumor cells producing 2HG: qHTS for the HT-1080-IDH1KD cell line; HT-1080 IDH1 knockdown viability, ATP luminescence, 48 h; Potency, µM (top dose mostly 46.1 µM), for the others: top-dose activity, negative = toxicity, usual class: cytotoxic; 2% of 360,000 active;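 also: 0% = DMSO wells and -100% = cell-free medium wells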
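After a 2 h attachment period, IDH1KD HT-1080 cells took pin-transferred compound for 48 h at 37 °C; ATP-based luminescence after 10 min room-temperature reagent incubation reported viability.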
TDP1 cell CPT: qHTS for Inhibitors of human tyrosyl-DNA phosphodiesterase 1 (TDP1): qHTS in cells in presence of CPT. 12% of 420,000 active. chicken DT40 Tdp1-/-;hTDP1 cells + 20 nM CPT, ATP luminescence, 48 h. Potency, µM (doses to about 46.2 µM), inactives show at the highest dose activity change, negative = growth inhibition, usual class: inhibitors; also: nearly all actives have a fitted effect of over 55% in size
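Chicken DT40 Tdp1-/- cells complemented with human TDP1, 400 cells/well, exposed to compounds plus 20 nM camptothecin for at least 48 h at 37 C; viability read as ATP content by CellTiter-Glo luminescence.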
KB-3-1 cytotox: qHTS assay for MDR1-selective chemotherapeutics: Primary screen using the parental adenocarcinoma cell KB-3-1; KB-3-1 viability, CellTiter-Glo ATP luminescence, 72 h; Potency, µM (doses to about 46.1 µM), most hits filed as cytotoxic; 1.4% of 400,000 active; also: nearly all actives have a fitted effect of over 60% in size
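Cytotoxicity in the drug-sensitive parental line KB-3-1 was scored as loss of CellTiter-Glo luminescence following 72 h incubation with compound. Values come from curve fitting of normalized concentration-response data.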
HT1080NT lethal: qHTS for induction of synthetic lethality in tumor cells producing 2HG: qHTS for the HT-1080-NT fibrosarcoma cell line; HT-1080-NT fibrosarcoma viability, CellTiter-Glo ATP luminescence, 48 h; AID 686970, 2013; 1.6% of 360,000 active; Potency, µM (highest dose often 46.1 µM), for the others: at the top dose activity, negative = less viability, most hits filed as cytotoxic;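 also: NT is the 2HG producing partner of a matched IDH1 knockdown line; 0% = DMSO-treated cells and -100% = media-only wells without cells; nearly all actives have a fitted effect of over 55% in size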
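HT-1080-NT; 750 cells/well; 5% FBS RPMI; 48 h compound, 37 degrees C; CellTiter-Glo luminescence; curve fitting and curve-class assignment.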
KB-V1 cytotox: qHTS assay for MDR1-selective chemotherapeutics: Primary screen using the drug-selected MDR subline cells KB-V1 | KB-V1 MDR cells viability, CellTiter-Glo, 72 h | Potency, µM (series often up to 46.1 µM), hits mostly cytotoxic | 3.4% of 400,000 active | AID 1347076, 2019; also: nearly all actives have a fitted effect of over 60% in size
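KB-V1, DMEM (no phenol red) + 10% FBS; cpd pin-transferred, titration series; 72 h, 37 degrees C; CellTiter-Glo, luminescence. Data normalized, curve-fit.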
DT40 TDP1 no CPT: qHTS for Inhibitors of human tyrosyl-DNA phosphodiesterase 1 (TDP1): qHTS in cells in absence of CPT; Potency, µM (series often up to 46.2 µM), without a hit: at the highest dose activity change, negative = growth inhibition, actives largely listed as inhibitors; DT40 Tdp1-/- hTDP1 cells, no CPT, ATP luminescence, 48 h; 15% of 420,000 active; also: nearly all actives have a fitted effect of over 55% in size
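Chicken DT40 Tdp1-/- cells stably complemented with human TDP1 were seeded at 400 cells/well with DMSO in place of 20 nM camptothecin. After compound pinning, cells grew at least 48 hr at 37 °C; viability read by CellTiter-Glo luminescence.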
* marks the source's active call; other numbers are inactive results. Calls follow the shape of the dose curve; as a rule, active = well fitted curve in the direction sought with a large enough effect; inconclusive = small, poorly fitted or top-dose-only effect, or another doubt; inactive = no such curve, though single readings can be large; an effect the other way counts as inactive or inconclusive. Unless noted, % is scaled to controls: 0 for no effect and ±100 for the full control effect; potency is read from the fitted curve at half-maximal effect.

Screening Cc1ccc(CN(Cc2cc3cc4c(cc3[nH]c2=O)OCCO4)Cc2nnnn2Cc2ccco2)cc1 returned HT1080 IDH1KD tx inconclusive, TDP1 cell CPT inconclusive, KB-3-1 cytotox inactive, HT1080NT lethal -29%, KB-V1 cytotox 15µM* and DT40 TDP1 no CPT inconclusive.
Screening O=C(CSc1nnc(-c2cccs2)o1)Nc1cccc(S(=O)(=O)N2CCCCC2)c1 returned HT1080 IDH1KD tx 2%, TDP1 cell CPT -17%, KB-3-1 cytotox inactive, HT1080NT lethal 3%, KB-V1 cytotox inactive and DT40 TDP1 no CPT -8%.
For O=C(Nc1ccc(Cl)cc1)c1ccc(CN2CCc3ccccc3C2)cc1 the results were HT1080 IDH1KD tx -10%, TDP1 cell CPT inconclusive, KB-3-1 cytotox inconclusive, HT1080NT lethal inconclusive, KB-V1 cytotox inactive and DT40 TDP1 no CPT -11%.
`O=C(CCCN1C(=O)c2cccc3cccc(c23)C1=O)NC1CCS(=O)(=O)C1` (stereo unspecified) gave HT1080 IDH1KD tx 0%, TDP1 cell CPT -2%, KB-3-1 cytotox inactive, HT1080NT lethal 8%, KB-V1 cytotox inactive and DT40 TDP1 no CPT -9%.
`NC(=O)C1CCN(c2ncnc3c(-c4ccccc4)nsc23)CC1` gave HT1080 IDH1KD tx -13%, TDP1 cell CPT -3%, KB-3-1 cytotox inactive, HT1080NT lethal -10%, KB-V1 cytotox inactive and DT40 TDP1 no CPT -4%.
Screening COc1cc(/C=N/Nc2nc(N3CCCC3)nc(N3CCCC3)n2)ccc1O returned HT1080 IDH1KD tx -6%, TDP1 cell CPT -28%, KB-3-1 cytotox inactive, HT1080NT lethal -16%, KB-V1 cytotox inactive and DT40 TDP1 no CPT inconclusive.
Screening CN(C)c1ccc(/C=C/c2ncnc3ccccc23)cc1 returned TDP1 cell CPT inconclusive, KB-3-1 cytotox inactive, KB-V1 cytotox inactive and DT40 TDP1 no CPT 16µM*.
Screening CSc1ccccc1NC(=O)COc1ccc(Cl)cc1C returned HT1080 IDH1KD tx 18%, TDP1 cell CPT inconclusive, KB-3-1 cytotox inconclusive, HT1080NT lethal 17%, KB-V1 cytotox 13µM* and DT40 TDP1 no CPT inconclusive.
Screening COC(=O)C1=C(C)N(CCCC(=O)O)C(=O)NC1c1ccccc1OS(=O)(=O)c1ccc([N+](=O)[O-])cc1 (stereo unspecified) returned HT1080 IDH1KD tx 2%, TDP1 cell CPT -4%, KB-3-1 cytotox inactive, HT1080NT lethal -2%, KB-V1 cytotox inactive and DT40 TDP1 no CPT -3%.
`CCN1C(=O)CC(SC2CC(=O)N(CC)C2=O)C1=O` (stereo unspecified) gave HT1080 IDH1KD tx 3%, TDP1 cell CPT 3.7µM*, KB-3-1 cytotox inactive, HT1080NT lethal 2%, KB-V1 cytotox inconclusive and DT40 TDP1 no CPT 8.2µM*.
Screening Cc1cc(C)c(S(=O)(=O)N2CCCCC2CCNC(=O)C(=O)NCCN2CCOCC2)c(C)c1 (stereo unspecified) returned HT1080 IDH1KD tx 6%, TDP1 cell CPT inconclusive, KB-3-1 cytotox inactive, HT1080NT lethal 4%, KB-V1 cytotox 3.3µM* and DT40 TDP1 no CPT inconclusive.
For COCCNC(=O)C1Cc2c(ccc3ccccc23)O1 (stereo unspecified) the results were HT1080 IDH1KD tx 13%, TDP1 cell CPT 2%, KB-3-1 cytotox inactive, HT1080NT lethal 16%, KB-V1 cytotox inactive and DT40 TDP1 no CPT -7%.
Screening CCOC(=O)c1cnn(CCOC(=O)c2ccccc2)c1NC(=O)c1ccccc1 returned HT1080 IDH1KD tx -6%, TDP1 cell CPT -8%, KB-3-1 cytotox inactive, HT1080NT lethal -1%, KB-V1 cytotox 10µM* and DT40 TDP1 no CPT inconclusive.
Screening O=c1c(Cl)c(Cl)cnn1Cc1nnc(-c2ccccc2Br)o1 returned HT1080 IDH1KD tx 9.2µM*, TDP1 cell CPT 4.1µM*, KB-3-1 cytotox inactive, HT1080NT lethal 12µM*, KB-V1 cytotox inconclusive and DT40 TDP1 no CPT 1.8µM*.
Cc1ccc(NC(=O)c2ccccc2SCC(=O)N2CCCC2)cc1S(=O)(=O)N(C)C was read as HT1080 IDH1KD tx -1%, TDP1 cell CPT -6%, KB-3-1 cytotox inactive, HT1080NT lethal 1%, KB-V1 cytotox inconclusive and DT40 TDP1 no CPT -12%.
COc1cccc(-c2cc(C(=O)NCCc3ccc(OC)c(OC)c3)no2)c1 was read as TDP1 cell CPT 5%, KB-3-1 cytotox inactive, KB-V1 cytotox inactive and DT40 TDP1 no CPT 2%.
`CCCCN(CC)C(=O)c1nn(C)c2c1CSc1ccccc1-2` gave TDP1 cell CPT inconclusive and DT40 TDP1 no CPT 23µM*.
`CC(Sc1nc2cc([N+](=O)[O-])ccc2n1-c1ccc(F)cc1)C(=O)NCc1ccc2c(c1)OCO2` (stereo unspecified) gave HT1080 IDH1KD tx -12%, TDP1 cell CPT 16µM*, KB-3-1 cytotox inactive, HT1080NT lethal -2%, KB-V1 cytotox 5.8µM* and DT40 TDP1 no CPT 15µM*.
`CCOC(=O)c1c(NC(=O)CSc2nc3c(c(=O)n(C)c(=O)n3C)n2C(C)C)sc(C)c1C` gave HT1080 IDH1KD tx -4%, TDP1 cell CPT 1%, KB-3-1 cytotox inactive, HT1080NT lethal 5%, KB-V1 cytotox inactive and DT40 TDP1 no CPT -3%.
Screening O=C(Nc1nc(-c2ccccc2)c(-c2ccccc2)o1)c1ccc(F)cc1 returned HT1080 IDH1KD tx inconclusive, TDP1 cell CPT 9.2µM*, KB-3-1 cytotox inconclusive, HT1080NT lethal -27%, KB-V1 cytotox inconclusive and DT40 TDP1 no CPT 8.2µM*.
For O=S1(=O)c2ccc(Br)cc2N2CC[C@H](C2)N1Cc1ccc(Cl)cc1 the results were HT1080 IDH1KD tx 7.3µM*, TDP1 cell CPT 1.3µM*, KB-3-1 cytotox inconclusive, HT1080NT lethal inconclusive, KB-V1 cytotox inconclusive and DT40 TDP1 no CPT 1.6µM*.
